# Assay results reported in ChEMBL document CHEMBL3433997, “St. Jude Leishmania screening dataset” (2016).
# What was measured:
# Assay type in all cases: functional
# [1] = target: Solute carrier family 2, facilitated glucose transporter member 1 (Homo sapiens) (UniProt P11166); assay: ST_JUDE_LEISH: Cytotoxicity at 2uM final concentration against transgenic Leishmania Mexicana promastigotes LmGLUT1 that are glucose transport deficient and complemented with the human glucose transporter GLUT1. Activity is measured by DNA content using SYBR green in vitro
# Chain of Solute carrier family 2, facilitated glucose transporter member 1 (Homo sapiens) (P11166 whole entry): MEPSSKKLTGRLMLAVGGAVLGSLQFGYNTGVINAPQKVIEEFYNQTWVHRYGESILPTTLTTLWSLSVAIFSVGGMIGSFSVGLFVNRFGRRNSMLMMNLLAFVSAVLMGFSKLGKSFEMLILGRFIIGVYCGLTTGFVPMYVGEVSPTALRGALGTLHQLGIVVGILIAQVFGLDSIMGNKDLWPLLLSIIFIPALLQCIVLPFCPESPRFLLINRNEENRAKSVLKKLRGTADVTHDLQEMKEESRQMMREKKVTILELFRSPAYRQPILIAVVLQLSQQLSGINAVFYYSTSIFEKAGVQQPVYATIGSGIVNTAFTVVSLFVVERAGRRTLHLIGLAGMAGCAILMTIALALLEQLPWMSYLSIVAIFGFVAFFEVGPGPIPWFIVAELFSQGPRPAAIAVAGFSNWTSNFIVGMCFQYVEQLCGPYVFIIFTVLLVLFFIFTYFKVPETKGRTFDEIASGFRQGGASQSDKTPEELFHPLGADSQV
# [2] = target: Hexose transporter 1 (Plasmodium falciparum) (UniProt O97467); assay: ST_JUDE_LEISH: Cytotoxicity at 2uM final concentration against transgenic Leishmania Mexicana promastigotes LmPfHT that are glucose transport deficient and complemented with the Plasmodium falciparum hexose transporter. Activity is measured by DNA content using SYBR green in vitro
# [3] = target: Glucose transporter (Leishmania mexicana) (UniProt O61059); assay: ST_JUDE_LEISH: Cytotoxicity at 2uM final concentration against transgenic Leishmania Mexicana promastigotes LmGT2 that are glucose transport deficient and complemented with the L. Mexicana glucose transporter 2. Activity is measured by DNA content using SYBR green in vitro
SMILES,inhibition [1],inhibition [2],inhibition [3]
C=CCn1c(=N)c(C(=O)NC2CCCCC2)cc2c(=O)n3cccc(C)c3nc21,11.3%,15.2%,4.5%
CC(C)Cn1ccc2c3c(N)nc(N)nc3ccc21,27.1%,47.5%,17%
CN1C(=C2SC(=Nc3ccc4ncccc4c3)N(Cc3ccccc3)C2=O)Sc2ccc(Cl)cc21,1.22%,2.08%,1.06%
O=C(CSc1nc(-c2ccccc2Cl)ns1)Nc1cccc(Cl)c1,1.59%,1.79%,0.35%
N#Cc1ccc(-c2ccc3nc(N4CCCN(C5CCC5)CC4)ccc3c2)cc1,6.14%,7%,6.34%
OC1(Cc2ccccc2)CCN(Cc2cccc(-c3c[nH]c4nc(NC5CCCC5)ncc34)c2)CC1,9.83%,8.36%,6.99%
O=C(NCCN1CCCC1)c1cccc(-c2ccc(-c3nc4cc(F)ccc4[nH]3)cc2)c1,-0.09%,-0.39%,-1.28%
COc1cc(-c2ccc3c(-c4ccc(C(=O)N5CCN(C)CC5)cc4)n[nH]c3n2)cc(OC)c1OC,0.99%,1.78%,5.3%
Oc1ccc(-c2nc(-c3ccc4oc5ccc(-c6[nH]c(-c7ccc(O)cc7)nc6-c6ccccc6)cc5c4c3)c(-c3ccccc3)[nH]2)cc1,-2.06%,-1.28%,-0.47%
CC(=O)c1c[nH]c2ccc(/C=C/C(=O)NC3CCC(CCN4CCc5ccc(C#N)cc5CC4)CC3)cc12 (centres undefined),19.5%,14.9%,18.9%
Nc1cccc(CNCc2ccc(-c3cccc(-c4nc5cc(C(F)(F)F)ccc5[nH]4)c3)cc2)c1,0.23%,1.1%,1.02%
Cc1ccc(Cc2c[nH]c(NCCSCc3ccc(CN(C)C)s3)nc2=O)cn1,1.24%,1.14%,2.78%
CC1CN(c2cc(=O)n(Cc3ccc(NC(=O)Nc4ccc(-c5ccccc5)cc4)cc3)cn2)CC(C)N1 (centres undefined),1.33%,1.47%,-0.75%
CCN(CC)CC(O)Cc1c2ccc([N+](=O)[O-])cc2nc2cc(OC)c(OC)cc12 (centres undefined),0.42%,1.89%,-1.11%
Cc1nc(C)c(-c2ccc(Oc3ccc(OC(F)(F)F)cc3)cc2)c(O)c1I,-0.28%,0.69%,-1.65%
Cc1cc(N[C@@H](CC(C)C)C(=O)Nc2ccccc2)nc(Nc2ccccc2)n1,1.17%,-0.52%,-0.1%
Cc1ccc(NC(=O)c2cn(-c3ccccc3)nc2-c2ccc(F)cc2)cc1[N+](=O)[O-],4.38%,3.28%,1.86%

SMILES,inhibition [1],inhibition [2],inhibition [3]
COc1cc(F)c2nccc([C@@H](O)CN3CCC(NCc4cc5c(cc4F)OCCO5)CC3)c2c1,1.5%,0.69%,-2.93%
O=C(CC1SC(N2N=C(c3cccs3)CC2c2ccccc2)=NC1=O)Nc1ccccc1F (centres undefined),14.2%,11.5%,3.51%
CCCc1cc(=O)[nH]c(-n2nc(C)cc2NC(=O)c2cc3ccccc3o2)n1,12.6%,13.1%,4.77%
O=c1cc(NCCCNCc2ccccc2-c2ccccc2)[nH]c2ccccc12,2.76%,3.22%,1.59%
Nc1nc2c(cnn2CCCCCCCP(=O)(O)O)c(=O)[nH]1,-0.8%,0.25%,-0.36%
O=C(NCCCN1CCCCC1)c1cccc(Nc2nccc(Nc3ccc(Oc4ccccc4)cc3)n2)c1,-2.69%,-2.52%,-2.53%
CCCc1cc(N2CCC(N3CCCC3)CC2)nc(Nc2ccc(OC)cc2)n1,1.06%,2.18%,0.63%
C(=N\Nc1nccc2sc(-c3cccnc3)cc12)/c1ccncc1,5.3%,5.29%,1.98%
CN1CCN(c2ccnc3ccc(NC(=O)Nc4cccc5c(Br)cccc45)cc23)CC1,0.91%,3.33%,2.86%
Cc1c(S(=O)(=O)Nc2cccc(CCN3CCCCC3CCN3CCCC3)c2)sc2ccc(Cl)cc12 (centres undefined),-1.39%,2.14%,-0.62%
Oc1ccccc1CN1CCC2(CCCN(Cc3ccccc3F)C2)C1 (centres undefined),2.03%,-1.06%,1.57%
Cc1cc(O)c(CN(C)Cc2ccc3c(c2)OCCO3)cc1C(C)C,4.86%,5.38%,2.54%
O=C(NCc1ccc(Cl)c(Cl)c1)[C@H]1CNCCN1C(=O)c1ccccc1,2.83%,1.69%,2.44%
Cc1cc(Oc2ccc(-n3ccnc3)cc2)nc(N2CCN(CCCN3CCCC3)CC2)n1,4%,5.53%,2.69%
Cn1c(=N)n(CC(=O)OCc2ccc(OCc3ccccc3)cc2)c2ccccc21,2.99%,2.29%,1.49%
CC[C@H](NC(=O)c1c(N)c(-c2sccc2Cl)nc2ccccc12)c1ccccc1,3.8%,0.64%,1.74%
